Experimental data as given in PubChem BioAssay (NCATS).
Results filed as inconclusive are left out. Active and inactive are the calls of the source. Unless noted, the call rests on the fitted dose curve; in most records, active means well fitted curve in the direction sought with a large enough effect; inconclusive means small, poorly fitted or top-dose-only effect, or another doubt; inactive means no such curve, though single readings can be large; an effect the other way counts as inactive or inconclusive.

Legend:
[1] = target: Lysosomal acid glucosylceramidase (Homo sapiens) (UniProt P04062); assay: Glucocerebrosidase-p2 (AID 348; in the data active means potency below about 10 µM; further: potency means the concentration at half of the fitted maximal effect); settings: purified GBA, blue fluorogenic substrate, 40 min
Chain of Lysosomal acid glucosylceramidase (Homo sapiens) (P04062 whole entry, looked up): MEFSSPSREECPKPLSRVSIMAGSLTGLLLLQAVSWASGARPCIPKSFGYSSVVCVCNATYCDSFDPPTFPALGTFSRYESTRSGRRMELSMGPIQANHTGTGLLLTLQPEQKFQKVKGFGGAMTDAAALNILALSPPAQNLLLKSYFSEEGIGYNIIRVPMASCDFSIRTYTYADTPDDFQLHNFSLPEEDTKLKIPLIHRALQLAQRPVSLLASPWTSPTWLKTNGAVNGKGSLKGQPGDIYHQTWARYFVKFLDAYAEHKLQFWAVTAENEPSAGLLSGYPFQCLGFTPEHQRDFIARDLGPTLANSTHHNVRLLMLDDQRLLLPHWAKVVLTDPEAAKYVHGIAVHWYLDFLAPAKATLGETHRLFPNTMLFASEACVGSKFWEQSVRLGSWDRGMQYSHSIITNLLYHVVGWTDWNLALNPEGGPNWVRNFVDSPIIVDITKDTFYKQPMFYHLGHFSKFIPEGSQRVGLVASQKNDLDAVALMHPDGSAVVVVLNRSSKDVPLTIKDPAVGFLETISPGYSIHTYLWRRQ
Summary of the method: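 Compounds titrated from 0.6 nM upwards against 0.2 nM enzyme in pH 5.9 citric acid/KH2PO4, taurocholate, tween-20; blue fluorogenic substrate 80 uM, 40 min room temperature, stopped and read Ex 365/Em 440 for AC50.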

[2] = AP1 Signaling Pathway (AID 357; active means well fitted curve in either direction with a large enough effect, not every such curve was filed as active;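 further: ME-180 reporter cells stimulated with EGF at its EC50 level; on the % scale 0 is the no-effect control and ±100 the full control effect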); settings: ME-180 AP-1-bla reporter, EGF-induced, beta-lactamase ratio, 5 h; at 7.69 µM (top of the series) unless noted
Summary of the method: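 Modulation of EGF-driven AP-1 transcription was assessed with a beta-lactamase reporter in ME-180 cells. Compound and EC50 EGF were co-incubated 5 hours at 37 °C before 2.5-hour CCF4 loading at room temperature and dual-emission reading.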

[3] = target: Cytochrome P450 1A2 (Homo sapiens) (UniProt P05177); assay: p450-cyp1a2 (AID 410; calls by dose curve; further: potency means the concentration at half of the fitted maximal effect); settings: recombinant CYP1A2, luciferin-ME demethylation, luminescence; series mostly up to 57 µM
Chain of Cytochrome P450 1A2 (Homo sapiens) (P05177 whole entry, looked up): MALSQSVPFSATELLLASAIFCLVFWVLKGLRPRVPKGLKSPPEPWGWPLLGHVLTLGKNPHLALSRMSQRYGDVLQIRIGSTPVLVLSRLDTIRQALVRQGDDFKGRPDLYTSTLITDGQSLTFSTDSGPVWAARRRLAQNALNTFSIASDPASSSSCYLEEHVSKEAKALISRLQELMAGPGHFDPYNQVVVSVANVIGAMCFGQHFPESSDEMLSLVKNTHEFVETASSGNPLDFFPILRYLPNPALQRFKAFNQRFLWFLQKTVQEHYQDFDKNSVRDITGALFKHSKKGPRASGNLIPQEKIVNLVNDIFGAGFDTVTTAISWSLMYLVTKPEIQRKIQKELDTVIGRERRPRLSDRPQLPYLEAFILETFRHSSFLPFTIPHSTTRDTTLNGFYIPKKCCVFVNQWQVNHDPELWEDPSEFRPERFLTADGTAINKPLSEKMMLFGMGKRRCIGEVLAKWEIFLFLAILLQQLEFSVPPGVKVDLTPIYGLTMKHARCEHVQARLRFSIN
Summary of the method: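 Luminescent readout of luciferin formed from Luciferin-ME by human CYP1A2; data normalized against complete inhibition by 57 uM furafylline. Enzyme 20nM, substrate 100uM at Km, 100mM KPO4 buffer, 60 min reaction at room temperature.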

[4] = Stat Signaling Pathway (AID 446; active means well fitted curve in either direction with a large enough effect, not every such curve was filed as active;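 further: ME-180 cervical cancer cells given 40 pM IL-6 alongside compound; SIE-controlled beta-lactamase reporter measured as 460/530 nm FRET emission ratio; on the % scale 0 is the no-effect control and ±100 the full control effect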); settings: ME-180 SIE beta-lactamase reporter, IL-6 stimulated, 5 h; at 7.69 µM (top of the series) unless noted
Summary of the method: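 Screening format detects activators and inhibitors alike: ME-180 SIE-bla cells stimulated at 40 pM IL-6 for 5 hrs with compound, then dual-emission beta-lactamase read at 405 nm excitation.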

[5] = target: Glucocorticoid receptor (Homo sapiens) (UniProt P04150); assay: GR-GFP Redistribution (AID 450;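 active means compounds whose dose series gives a full or clear partial fitted curve of increased nuclear translocation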; further: potency means the concentration at half of the fitted maximal effect); settings: U2OS GR-GFP nuclear translocation, laser cytometry, 2 h
Chain of Glucocorticoid receptor (Homo sapiens) (P04150 whole entry, looked up, the tested form may be a part): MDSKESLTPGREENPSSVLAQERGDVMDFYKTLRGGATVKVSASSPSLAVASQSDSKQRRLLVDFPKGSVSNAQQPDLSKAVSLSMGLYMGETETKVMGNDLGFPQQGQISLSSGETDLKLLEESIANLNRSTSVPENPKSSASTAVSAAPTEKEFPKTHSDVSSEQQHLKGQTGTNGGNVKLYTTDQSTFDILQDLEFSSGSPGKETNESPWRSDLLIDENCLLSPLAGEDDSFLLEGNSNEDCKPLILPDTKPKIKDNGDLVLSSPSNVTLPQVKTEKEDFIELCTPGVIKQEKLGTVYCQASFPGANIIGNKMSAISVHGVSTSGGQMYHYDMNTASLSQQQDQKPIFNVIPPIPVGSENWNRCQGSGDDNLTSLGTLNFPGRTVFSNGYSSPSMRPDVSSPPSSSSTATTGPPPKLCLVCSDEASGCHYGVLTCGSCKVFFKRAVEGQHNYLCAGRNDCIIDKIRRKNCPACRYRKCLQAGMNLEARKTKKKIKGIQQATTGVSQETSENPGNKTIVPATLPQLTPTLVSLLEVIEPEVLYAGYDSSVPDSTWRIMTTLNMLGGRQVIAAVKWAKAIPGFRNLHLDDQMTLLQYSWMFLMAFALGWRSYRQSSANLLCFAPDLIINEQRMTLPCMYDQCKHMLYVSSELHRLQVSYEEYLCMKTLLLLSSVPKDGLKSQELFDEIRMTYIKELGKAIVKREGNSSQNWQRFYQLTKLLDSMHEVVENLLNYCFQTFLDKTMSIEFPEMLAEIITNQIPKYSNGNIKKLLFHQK

[6] = target: Glucocorticoid receptor (Homo sapiens) (UniProt P04150); assay: GR-EFC Redistribution (AID 451; calls by dose curve; further: potency means the concentration at half of the fitted maximal effect); settings: CHO-K1 GR-EFC translocation, beta-gal luminescence, 2 h
Summary of the method: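 Translocation of GR-ED fusion to nuclear EA restores b-gal, read by luminescence after 1 h room-temperature detection. Engineered CHO-K1 biosensor cells, 1,000/well, exposed 2 h at 37 C to titrations up to 46 uM final.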

[7] = target: Mitogen-activated protein kinase 10 (Mus musculus) (UniProt Q61831); assay: JNK3 AlphaScreen Assay (AID 530; active means well fitted curve in either direction with a large enough effect, not every such curve was filed as active;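 further: kinase came from lysate of stimulated human HepG2 cells; signal reports phosphorylation of biotinylated GST-cJun 1-79 at Ser73 with 10 µM ATP; on the % scale 0 is the no-effect control and ±100 the full control effect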); settings: JNK3 lysate, c-Jun phosphorylation; series mostly up to 57.1 µM
Summary of the method: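 Compound titrations were preincubated 15 minutes at room temperature with substrate, antibody and pre-activated JNK3-containing HepG2 lysate. Reactions were started with 10 uM ATP and stopped with EDTA-containing bead buffer for AlphaScreen detection.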

[8] = target: 3',5'-cyclic-AMP phosphodiesterase 4B (Homo sapiens) (UniProt Q07343); assay: qHTS Assay for Inhibitors of PDE-IV (AID 607; active means well fitted activation curve with a large enough effect in the main read-out, with a control signal flat, not every such curve was filed as active; further: % of control where 0% means no effect); settings: HEK293 ACTOne CNG channel cells, membrane potential fluorescence; series mostly up to 22.9 µM
Chain of 3',5'-cyclic-AMP phosphodiesterase 4B (Homo sapiens) (Q07343 whole entry, looked up): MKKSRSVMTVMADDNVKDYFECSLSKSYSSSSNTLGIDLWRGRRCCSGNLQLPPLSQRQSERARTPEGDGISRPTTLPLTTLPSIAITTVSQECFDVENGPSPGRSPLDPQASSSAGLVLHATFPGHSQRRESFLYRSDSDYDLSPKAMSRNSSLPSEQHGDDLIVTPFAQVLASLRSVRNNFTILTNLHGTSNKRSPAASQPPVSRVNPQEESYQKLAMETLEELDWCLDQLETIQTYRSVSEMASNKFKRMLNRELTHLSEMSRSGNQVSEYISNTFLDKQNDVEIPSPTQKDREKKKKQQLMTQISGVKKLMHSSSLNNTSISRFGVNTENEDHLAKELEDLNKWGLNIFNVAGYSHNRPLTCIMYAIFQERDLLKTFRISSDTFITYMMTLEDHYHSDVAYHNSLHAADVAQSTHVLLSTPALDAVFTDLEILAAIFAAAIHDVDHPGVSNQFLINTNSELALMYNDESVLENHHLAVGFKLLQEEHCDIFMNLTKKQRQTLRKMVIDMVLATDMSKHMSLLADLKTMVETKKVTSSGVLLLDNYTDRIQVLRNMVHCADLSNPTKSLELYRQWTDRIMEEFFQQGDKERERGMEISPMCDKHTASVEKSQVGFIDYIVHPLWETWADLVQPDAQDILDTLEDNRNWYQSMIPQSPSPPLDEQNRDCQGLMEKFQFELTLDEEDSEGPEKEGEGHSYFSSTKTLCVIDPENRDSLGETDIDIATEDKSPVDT
Summary of the method: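 The readout is membrane depolarisation from a cAMP-sensing CNG channel, detected with a potential dye at ex 535/em 590. Cells were HEK293-derived (endogenous PDE-IV) at 1000 cells/well, titrated up to 22.9 uM final.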

[9] = target: Cytochrome P450 3A4 (Homo sapiens) (UniProt P08684); assay: qHTS Assay for Activators of Cytochrome P450 3A4 (AID 885); settings: recombinant CYP3A4, Luciferin-PPXE luminescence, 60 min; series mostly up to 57.1 µM; further: nearly all actives have a fitted effect of over 65% in size
Chain of Cytochrome P450 3A4 (Homo sapiens) (P08684 whole entry, looked up): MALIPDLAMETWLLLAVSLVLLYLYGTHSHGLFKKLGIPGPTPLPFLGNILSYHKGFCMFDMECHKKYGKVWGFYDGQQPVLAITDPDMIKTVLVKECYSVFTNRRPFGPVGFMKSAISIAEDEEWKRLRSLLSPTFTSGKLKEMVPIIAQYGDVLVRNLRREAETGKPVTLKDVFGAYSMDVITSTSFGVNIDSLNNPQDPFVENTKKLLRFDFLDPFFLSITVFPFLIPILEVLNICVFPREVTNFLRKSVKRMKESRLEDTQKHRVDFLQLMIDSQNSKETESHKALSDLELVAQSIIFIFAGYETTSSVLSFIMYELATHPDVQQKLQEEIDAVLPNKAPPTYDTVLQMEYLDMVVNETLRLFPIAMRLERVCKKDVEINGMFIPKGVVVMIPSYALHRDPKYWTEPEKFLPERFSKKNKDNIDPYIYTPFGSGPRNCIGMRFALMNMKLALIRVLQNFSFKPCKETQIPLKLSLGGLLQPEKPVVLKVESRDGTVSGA
Summary of the method: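 Steps: enzyme/substrate mix dispensed; compound added, 10 min RT; NADPH regeneration solution added, 60 min RT; luciferin detection buffer stops reaction; 20 min later luminescence measured.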

[10] = Confirmation and Secondary Assay for Modulators of Hemoglobin Beta Chain Splicing at IVS2 654 locus (AID 910); settings: HeLa EGFP-654 splicing reporter, GFP fluorescence, 48 h; series mostly up to 38.3 µM;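 further: HeLa cells stably carrying EGFP split by mutant beta-globin IVS2-654 intron; per-well total GFP intensity by laser scanning cytometry after 2-day treatment; % of control where 0% means no effect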
Summary of the method: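 Readout: per-well total peak green fluorescence (488 nm ex, 500–520 nm em) from objects 5–250 µm, reflecting correct splicing of an EGFP-654 reporter. Compounds were applied for 2 days at 37 °C to overnight-plated HeLa EGFP-654 cells; controls were DMSO and 500 nM IVS2-654 PNA.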

[11] = Confirmation and Secondary Assay for Modulators of Hemoglobin Beta Chain Splicing at IVS2 705 locus (AID 930); settings: HeLa EGFP-705 splicing reporter, GFP fluorescence, 48 h; series mostly up to 38.3 µM;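 further: HeLa cells stably expressing the EGFP-705 splicing reporter; GFP fluorescence per well restored by corrected splicing of the IVS2-705 intron in EGFP; % of control where 0% means no effect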
Summary of the method: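 HeLa IVS2-705 EGFP reporter cells, 500/well, compound 2 d at 37C; correct splicing yields fluorescent EGFP. Control: 500 nM antisense PNA. Read-out: total peak GFP intensity.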

[12] = target: Ubiquitin carboxyl-terminal hydrolase 1 (Homo sapiens) (UniProt O94782); assay: Inhibitors of USP1/UAF1: Pilot qHTS (AID 504865); settings: purified USP1/UAF1, Ub-rhodamine cleavage fluorescence; series mostly up to 54.9 µM;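 further: rhodamine fluorescence freed from ubiquitin-rhodamine substrate followed over time; top concentration of the series differs between compounds; on the % scale 0 is the no-effect control and ±100 the full control effect; nearly all actives have a fitted effect of over 35% in size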
Chain of Ubiquitin carboxyl-terminal hydrolase 1 (Homo sapiens) (O94782 whole entry, looked up): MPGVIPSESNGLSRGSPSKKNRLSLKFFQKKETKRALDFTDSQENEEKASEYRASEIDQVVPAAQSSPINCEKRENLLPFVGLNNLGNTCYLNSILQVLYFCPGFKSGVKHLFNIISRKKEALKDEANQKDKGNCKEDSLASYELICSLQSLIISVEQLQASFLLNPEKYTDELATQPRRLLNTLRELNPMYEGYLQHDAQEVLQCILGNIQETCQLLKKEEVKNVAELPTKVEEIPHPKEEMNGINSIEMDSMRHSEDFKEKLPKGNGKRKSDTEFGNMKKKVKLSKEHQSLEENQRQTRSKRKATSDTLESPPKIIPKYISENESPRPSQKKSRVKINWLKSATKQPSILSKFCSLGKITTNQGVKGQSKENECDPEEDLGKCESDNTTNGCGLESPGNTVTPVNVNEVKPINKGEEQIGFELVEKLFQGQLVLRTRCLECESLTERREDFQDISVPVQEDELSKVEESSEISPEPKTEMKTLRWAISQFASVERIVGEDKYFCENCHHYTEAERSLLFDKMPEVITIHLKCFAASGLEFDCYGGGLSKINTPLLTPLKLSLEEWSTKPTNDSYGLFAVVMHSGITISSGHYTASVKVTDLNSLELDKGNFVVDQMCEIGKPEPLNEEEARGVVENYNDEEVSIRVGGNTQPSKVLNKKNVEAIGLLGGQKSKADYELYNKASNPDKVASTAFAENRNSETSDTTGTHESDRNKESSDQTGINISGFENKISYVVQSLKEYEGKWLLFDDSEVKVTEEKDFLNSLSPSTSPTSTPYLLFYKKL
Summary of the method: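 USP1/UAF1 complex (1nM) preincubated with compound 15 min at room temperature, then Ub-Rho substrate (150nM final) added. Fluorescence read kinetically at 480/540 nm, 6 reads every 60 seconds. Buffer: 50mM HEPES pH 7.8, 0.5mM EDTA, 0.1 mg/ml BSA, 1mM TCEP, 0.01% Tween-20.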

[13] = Primary qHTS for small molecule stabilizers of the endoplasmic reticulum resident proteome: Secreted ER Calcium Modulated Protein (SERCaMP) assay (AID 1508630); settings: SH-SY5Y GLuc-SERCaMP (Gaussia luciferase released on ER calcium loss) secretion, thapsigargin, luminescence; series mostly up to 38.4 µM; further: on the % scale 0 is the no-effect control and ±100 the full control effect
Summary of the method: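 GLuc-SERCaMP-expressing SH-SY5Y cells, pretreated 16 h with compound, are challenged with thapsigargin to empty ER calcium stores; after 4 h, coelenterazine is added directly to the medium and luminescence is imaged.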

[14] = target: Cytochrome P450 3A4 (Homo sapiens) (UniProt P08684); assay: qHTS Assay for Inhibitors and Substrates of Cytochrome P450 3A4 (AID 884); settings: recombinant CYP3A4, Luciferin-PPXE luminescence; series mostly up to 57.1 µM; further: potency means the concentration at half of the fitted maximal effect; nearly all actives have a fitted effect of over 50% in size
Summary of the method: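 20 nM human CYP3A4 with 25 uM Luciferin-PPXE (at KM) in 200 mM KPO4, preincubated 10 min with compound; NADPH regeneration started a 60 min RT reaction. Luciferin detected by luminescence, normalized to 57 uM ketoconazole as full inhibition.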

[15] = target: Cytochrome P450 2D6 (Homo sapiens) (UniProt P10635); assay: qHTS Assay for Inhibitors and Substrates of Cytochrome P450 2D6 (AID 891); settings: recombinant CYP2D6, luciferin-ME EGE luminescence; series mostly up to 57.1 µM; further: potency means the concentration at half of the fitted maximal effect; nearly all actives have a fitted effect of over 60% in size
Chain of Cytochrome P450 2D6 (Homo sapiens) (P10635 whole entry, looked up): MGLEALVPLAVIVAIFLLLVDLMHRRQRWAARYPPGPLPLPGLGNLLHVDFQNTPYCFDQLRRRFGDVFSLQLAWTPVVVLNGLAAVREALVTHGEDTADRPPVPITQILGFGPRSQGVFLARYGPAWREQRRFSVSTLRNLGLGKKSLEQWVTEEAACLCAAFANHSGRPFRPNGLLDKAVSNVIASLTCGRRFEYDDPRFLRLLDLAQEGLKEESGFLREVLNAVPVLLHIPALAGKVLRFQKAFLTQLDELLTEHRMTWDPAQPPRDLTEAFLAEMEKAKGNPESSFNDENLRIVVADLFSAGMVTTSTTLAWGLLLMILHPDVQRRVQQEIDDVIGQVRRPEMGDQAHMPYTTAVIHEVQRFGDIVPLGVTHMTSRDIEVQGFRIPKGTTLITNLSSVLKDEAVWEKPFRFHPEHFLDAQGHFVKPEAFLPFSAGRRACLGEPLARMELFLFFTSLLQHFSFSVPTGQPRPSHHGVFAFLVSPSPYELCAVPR
Summary of the method: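 Human CYP2D6 (5 nM) with 30 uM Luciferin-ME EGE (at Km) in 100 mM KPO4, compound preincubated 10 min, then NADPH regeneration system for 60 min at room temperature. Luciferin read by luminescence; normalized to 1.43 uM quinidine.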

[16] = target: Cytochrome P450 2C19 (Homo sapiens) (UniProt P33261); assay: qHTS Assay for Inhibitors and Substrates of Cytochrome P450 2C19 (AID 899); settings: recombinant CYP2C19, luciferin-H EGE luminescence; series mostly up to 57.1 µM; further: potency means the concentration at half of the fitted maximal effect; nearly all actives have a fitted effect of over 60% in size
Chain of Cytochrome P450 2C19 (Homo sapiens) (P33261 whole entry, looked up): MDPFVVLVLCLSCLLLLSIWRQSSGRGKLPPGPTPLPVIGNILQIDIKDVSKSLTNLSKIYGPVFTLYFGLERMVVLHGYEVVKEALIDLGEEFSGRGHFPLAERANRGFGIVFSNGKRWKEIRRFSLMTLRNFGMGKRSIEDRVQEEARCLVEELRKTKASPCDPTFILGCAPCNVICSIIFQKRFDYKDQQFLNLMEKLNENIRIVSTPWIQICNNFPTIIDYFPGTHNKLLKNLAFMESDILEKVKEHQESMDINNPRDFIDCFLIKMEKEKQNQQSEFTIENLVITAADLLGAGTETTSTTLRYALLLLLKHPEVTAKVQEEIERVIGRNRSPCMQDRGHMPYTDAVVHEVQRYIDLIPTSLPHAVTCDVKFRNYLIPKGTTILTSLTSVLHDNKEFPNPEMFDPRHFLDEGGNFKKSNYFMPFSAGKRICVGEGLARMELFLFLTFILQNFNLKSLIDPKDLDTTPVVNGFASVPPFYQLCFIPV
Summary of the method: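 5nM enzyme + 10uM Luciferin-H EGE (=KM), 50mM KPO4; cpd pin-transferred, 10 min 37C; NADPH regen, 60 min 37C; stopped w/ luciferin detection reagent, 20 min; luminescence. Normalized to 57uM ketoconazole (AC100).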

[17] = NFAT Signaling Pathway (AID 444; active means well fitted curve in either direction with a large enough effect, not every such curve was filed as active); settings: Jurkat NFAT-bla M1, carbachol, beta-lactamase ratio, 5 h; at 7.69 µM (top of the series) unless noted
Summary of the method: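 Read-out: CCF4 FRET ratio (460 nm/530 nm) after 1 h RT dye loading, used for %activity and AC50 from titration series. Cells: Jurkat NFAT-β-lactamase/M1 line, treated with compound plus 1 uM carbachol for 5 h, 37 °C.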

[18] = target: Cytochrome P450 2C9 (Homo sapiens) (UniProt P11712); assay: qHTS Assay for Inhibitors and Substrates of Cytochrome P450 2C9 (AID 883); settings: recombinant CYP2C9, luciferin-H luminescence, 60 min; series mostly up to 57.1 µM; further: potency means the concentration at half of the fitted maximal effect; nearly all actives have a fitted effect of over 60% in size
Summary of the method: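 Inhibition of CYP2C9 is scored as loss of luminescence, with 57uM sulphaphenazole defining 100% inhibition. Substrate Luciferin-H is used at 100uM, equal to its KM; enzyme at 10nM in 25mM KPO4, 60 min at 37C with NADPH regeneration.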

COc1ccc2[nH]cc(CCNc3nc(-c4ccccc4CN(C)C)nc4ccccc34)c2c1
inactive: Potency [1] > 11.4 µM | activity change, negative = inhibition [2] -0.774% | activity, negative = inhibition [4] 4.15% | Potency [5] > 46 µM | Potency [6] > 46 µM | Potency [7] | Potency [8] | Potency [9] | Potency [10] | outcome [11] | Potency [12] | outcome [13]
active: Potency [3] 25.1 µM

CN(Cc1ccco1)c1ncncc1-c1ccc2c(c1)OCO2
active: Potency [3] 0.2 µM | Potency [14] 1.26 µM | Potency [15] 1.26 µM | Potency [16] 0.126 µM
inactive: Potency [1] > 11.4 µM | activity change, negative = inhibition [2] 1.93% | activity, negative = inhibition [4] -2.55% | Potency [5] > 46 µM | Potency [6] > 46 µM | Potency [7] | Potency [9] | Potency [12] | outcome [13]

N#Cc1cccc(-c2nc3cnc(N4CCNCC4)nc3n(C3CC3)c2=O)c1
active: Potency [3] 5.01 µM | Potency [18] 0.631 µM
inactive: Potency [1] > 11.4 µM | activity change, negative = inhibition [2] 13.2% | activity change, negative = inhibition [17] 26.2% | Potency [5] > 9.22 µM | Potency [6] > 46 µM | Potency [7] | Potency [8] | Potency [9] | outcome [13]

O=C(c1cccc(F)c1)N1CCC2(CCCN(Cc3ccncc3)C2)CC1
active: Potency [3] 15.8 µM | Potency [18] 0.631 µM | Potency [15] 7.94 µM
inactive: Potency [1] > 11.4 µM | activity change, negative = inhibition [2] -4.41% | activity, negative = inhibition [4] -4.85% | Potency [6] > 46 µM | Potency [7] | Potency [8] | Potency [9] | outcome [13]

COc1ccc(C(=O)N2CCC[C@@]3(CCN(c4cccc(-c5ccccc5)c4)C3)C2)cc1
inactive: Potency [1] > 11.4 µM | activity change, negative = inhibition [2] 8.11% | activity change, negative = inhibition [17] -15.1% | activity, negative = inhibition [4] -9.84% | Potency [6] > 46 µM | Potency [9] | outcome [13]
active: Potency [3] 12.6 µM | Potency [14] 3.16 µM | Potency [16] 7.94 µM

O=C(c1cnccn1)N1CCC2(CCCN(c3ccc(-c4ccccc4)cc3)C2)CC1
inactive: Potency [1] > 11.4 µM | activity change, negative = inhibition [2] -27.9% | activity, negative = inhibition [4] 8.97% | Potency [6] > 46 µM | Potency [7] | Potency [8] | outcome [13]
active: Potency [3] 25.1 µM
